Measurements published in paper PMC5540273 (PLoS ONE, 2017).

These compounds were tested on T1, GCN2(Kin.Dom.2,S808G). Conditions: concentration: 1 μM, replicates: in singlicate; n = 1.
T1 construct: gene EIF2AK4
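Also: KINOMEscan kinase panel screen.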

SMILES	%Inh [%]
Nc1ncc(-c2cccnc2)c2scc(-c3ccc4c(c3)CCN4C(=O)Cc3ccccc3)c12 [GSK683281]	75
c1ccc(Oc2ccc(Nc3ccnc4cc(-c5ccc(CNCCN6CCOCC6)o5)ccc34)cc2)nc1 [GW567145]	0
Cl.Cl.NCC(NCc1ccc(-c2ccnc3[nH]ccc23)s1)c1ccccc1 (stereo not drawn) [GSK1321565]	0
CCn1c(-c2nonc2N)nc2c(C#CC(C)(C)O)nc(OC[C@H](N)c3ccccc3)cc21 [GSK943949]	19
O=C(Nc1cccc(-c2nn3ncccc3c2-c2ccnc(Nc3ccccc3)n2)c1)c1c(F)cccc1F [GSK198271]	33
CCS(=O)(=O)c1ccc(OC)c(Nc2nccc(-c3c(-c4cccc(NC(=O)c5c(F)cccc5F)c4)nn4ncccc34)n2)c1 [GSK326180]	8
C[C@@H](Oc1cc(-n2cnc3cc(-c4ccnc(NCCS(C)(=O)=O)c4)ccc32)sc1C(N)=O)c1ccccc1Cl [GSK907232]	71
Oc1cc(Nc2ccnc3cc(I)ccc23)ccc1F [GW552771]	8
Nc1ncc(-c2ccc3nccc(-c4ccncc4)c3c2)cc1S(=O)(=O)N1CCOCC1 [GSK1627798]	3
Cl.Cl.NCC(C(=O)Nc1cc(Br)c(-c2ccnc3[nH]ccc23)s1)c1ccccc1 (stereo not drawn) [GSK1269851]	0
COc1ccc(Nc2nccc(N3CCC(NC(=O)Nc4cccc(OC)c4)C3)n2)cc1 (stereo not drawn) [GSK1379742]	6
Cc1cccc(NC(=O)Nc2ccc(Oc3ncnc4ccn(C)c34)cc2)c1	0
